Holding throughout (assay): DAPPL (digital affinity profiling via proximity ligation, sequencing); 10 mM Tris-HCl pH 7.5, 50 mM NaCl, 1 mM DTT, 4% glycerol, room temperature, 30 min; GST-TFs on glutathione beads, 16-mer random dsDNA library, 0.1% formaldehyde crosslink after washing; high values mean tight binding
One test addresses T1, FEV (Homo sapiens, UniProt Q99581 1-238).
T1 sequence: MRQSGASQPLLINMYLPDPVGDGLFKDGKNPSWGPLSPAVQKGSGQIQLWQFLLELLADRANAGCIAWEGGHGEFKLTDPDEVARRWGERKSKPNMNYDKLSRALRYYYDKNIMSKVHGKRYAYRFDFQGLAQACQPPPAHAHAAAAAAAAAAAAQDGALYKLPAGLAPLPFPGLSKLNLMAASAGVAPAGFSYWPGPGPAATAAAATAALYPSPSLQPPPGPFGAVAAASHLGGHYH
The note with it: protein: recombinant; tags: N-terminal GST; dsDNA, one strand shown. The method, boiled down: (§1)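 Binding signal is given per hexamer as its read frequency for a factor divided by its frequency in the tag-only sample. GST-fused human transcription factors were expressed in yeast, captured on glutathione beads, barcoded with DNA and pooled with that sample, then incubated with 200 nmole of a 16-mer random double-stranded DNA library in Tris/NaCl/DTT/glycerol buffer for 30 min at room temperature. The pools were then washed, crosslinked, proximity-ligated, amplified by PCR and sequenced on an Illumina NextSeq500.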

The next test concerns the target ETV5 (Homo sapiens, UniProt P41161 1-510). Particulars: protein: recombinant; tags: N-terminal GST; dsDNA, one strand shown. The method, boiled down:
as §1

The target of another test is HSF1 (Homo sapiens, UniProt Q00613 1-529). Particulars: protein: recombinant; tags: N-terminal GST; chain copies: 3; dsDNA, one strand shown. Put shortly: as §1
Sequence of HSF1 (Q00613 whole entry): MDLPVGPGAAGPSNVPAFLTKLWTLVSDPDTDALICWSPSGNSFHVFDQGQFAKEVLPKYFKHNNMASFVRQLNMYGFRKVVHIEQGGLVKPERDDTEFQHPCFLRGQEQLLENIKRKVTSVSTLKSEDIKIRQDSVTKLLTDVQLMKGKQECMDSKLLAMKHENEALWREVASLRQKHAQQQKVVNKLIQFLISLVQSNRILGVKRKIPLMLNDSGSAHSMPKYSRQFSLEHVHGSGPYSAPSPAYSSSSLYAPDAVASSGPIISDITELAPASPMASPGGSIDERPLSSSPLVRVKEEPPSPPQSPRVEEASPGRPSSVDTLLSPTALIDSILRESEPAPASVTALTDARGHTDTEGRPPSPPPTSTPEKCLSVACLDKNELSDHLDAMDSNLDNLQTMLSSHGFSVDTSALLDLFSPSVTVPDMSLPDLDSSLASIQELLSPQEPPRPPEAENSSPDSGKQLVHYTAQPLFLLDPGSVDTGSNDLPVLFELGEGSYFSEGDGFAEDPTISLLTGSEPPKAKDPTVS
The target in another test is T2, SPIC (Homo sapiens, UniProt Q8N5J4 1-248).
T2 sequence: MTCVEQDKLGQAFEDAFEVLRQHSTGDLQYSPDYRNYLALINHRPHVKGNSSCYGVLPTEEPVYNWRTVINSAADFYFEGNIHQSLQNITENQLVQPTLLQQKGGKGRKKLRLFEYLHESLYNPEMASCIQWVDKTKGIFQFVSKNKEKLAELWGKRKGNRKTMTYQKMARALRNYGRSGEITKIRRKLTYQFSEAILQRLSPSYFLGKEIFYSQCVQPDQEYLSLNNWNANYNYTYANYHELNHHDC
The note with it: protein: recombinant; tags: N-terminal GST; dsDNA, one strand shown. The method, boiled down:
as §1

The target in another test is ELF4 (Homo sapiens, UniProt Q99607 1-663). Particulars: protein: recombinant; tags: N-terminal GST; dsDNA, one strand shown. Put shortly: as §1
Sequence of ELF4 (Q99607 whole entry): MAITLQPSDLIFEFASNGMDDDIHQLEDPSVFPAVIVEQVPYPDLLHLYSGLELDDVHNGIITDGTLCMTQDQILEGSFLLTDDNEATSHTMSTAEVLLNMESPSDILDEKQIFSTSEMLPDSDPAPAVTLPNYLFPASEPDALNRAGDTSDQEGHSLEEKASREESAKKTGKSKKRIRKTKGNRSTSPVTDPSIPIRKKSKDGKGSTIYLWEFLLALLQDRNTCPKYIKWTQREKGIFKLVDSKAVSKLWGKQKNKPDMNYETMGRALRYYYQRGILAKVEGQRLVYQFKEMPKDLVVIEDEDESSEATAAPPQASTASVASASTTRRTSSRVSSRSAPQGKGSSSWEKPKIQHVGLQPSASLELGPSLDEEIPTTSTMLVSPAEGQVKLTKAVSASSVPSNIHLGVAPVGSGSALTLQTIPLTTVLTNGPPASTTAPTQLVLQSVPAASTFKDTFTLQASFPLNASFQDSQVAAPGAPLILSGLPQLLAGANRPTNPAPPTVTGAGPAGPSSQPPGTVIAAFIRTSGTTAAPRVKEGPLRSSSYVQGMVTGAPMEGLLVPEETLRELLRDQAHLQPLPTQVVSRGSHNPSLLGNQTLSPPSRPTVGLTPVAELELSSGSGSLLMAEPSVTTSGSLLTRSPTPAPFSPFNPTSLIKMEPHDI
Another test concerns the target T3, ELK4 (Homo sapiens, UniProt P28324-2 1-405).
T3 sequence: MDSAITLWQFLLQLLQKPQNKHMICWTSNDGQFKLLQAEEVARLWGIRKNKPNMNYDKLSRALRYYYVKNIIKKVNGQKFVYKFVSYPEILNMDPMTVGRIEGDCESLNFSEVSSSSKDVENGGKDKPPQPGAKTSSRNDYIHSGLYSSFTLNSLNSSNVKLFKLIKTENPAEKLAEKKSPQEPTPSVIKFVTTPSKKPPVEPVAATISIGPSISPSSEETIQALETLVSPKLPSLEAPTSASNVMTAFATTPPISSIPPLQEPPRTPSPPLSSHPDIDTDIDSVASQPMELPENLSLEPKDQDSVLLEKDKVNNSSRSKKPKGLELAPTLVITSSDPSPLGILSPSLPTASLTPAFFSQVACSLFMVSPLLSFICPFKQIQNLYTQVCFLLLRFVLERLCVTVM
The note with it: protein: recombinant; tags: N-terminal GST; dsDNA, one strand shown. Put shortly: as §1

The target of the next test is T4, ETV2 (Homo sapiens, UniProt O00321 1-342).
T4 sequence: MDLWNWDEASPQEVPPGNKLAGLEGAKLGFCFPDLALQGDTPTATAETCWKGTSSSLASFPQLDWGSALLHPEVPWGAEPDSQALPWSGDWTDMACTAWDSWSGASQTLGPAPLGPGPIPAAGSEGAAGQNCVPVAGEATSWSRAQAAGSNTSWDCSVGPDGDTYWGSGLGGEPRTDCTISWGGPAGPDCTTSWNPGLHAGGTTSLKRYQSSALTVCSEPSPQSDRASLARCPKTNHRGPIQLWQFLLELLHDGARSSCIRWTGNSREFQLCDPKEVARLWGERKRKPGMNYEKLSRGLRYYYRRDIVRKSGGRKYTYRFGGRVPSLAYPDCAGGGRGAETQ
The note with it: protein: recombinant; tags: N-terminal GST; dsDNA, one strand shown. Put shortly: as §1

For a further test, the target named is T5, ELF3 (Homo sapiens, UniProt P78545 1-371).
T5 sequence: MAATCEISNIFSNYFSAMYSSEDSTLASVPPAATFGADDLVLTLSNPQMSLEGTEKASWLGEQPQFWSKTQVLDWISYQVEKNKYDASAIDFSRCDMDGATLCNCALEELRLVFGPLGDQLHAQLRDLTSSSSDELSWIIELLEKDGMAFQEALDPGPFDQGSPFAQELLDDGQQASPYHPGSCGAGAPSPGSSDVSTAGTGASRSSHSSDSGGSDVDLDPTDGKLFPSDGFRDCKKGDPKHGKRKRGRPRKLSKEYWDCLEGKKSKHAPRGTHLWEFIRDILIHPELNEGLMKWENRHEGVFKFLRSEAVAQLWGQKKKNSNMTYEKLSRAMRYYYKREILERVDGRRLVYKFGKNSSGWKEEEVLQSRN
Particulars: protein: recombinant; tags: N-terminal GST; dsDNA, one strand shown. Put shortly: as §1

The next test addresses CRX (Homo sapiens, UniProt O43186 1-299). The note with it: protein: recombinant; tags: N-terminal GST; dsDNA, one strand shown. Put shortly:
as §1

In a further test the target is ETV1 (Homo sapiens, UniProt P50549 1-477). The note with it: protein: recombinant; tags: N-terminal GST; dsDNA, one strand shown. The method, boiled down: as §1
Sequence of ETV1 (P50549 whole entry): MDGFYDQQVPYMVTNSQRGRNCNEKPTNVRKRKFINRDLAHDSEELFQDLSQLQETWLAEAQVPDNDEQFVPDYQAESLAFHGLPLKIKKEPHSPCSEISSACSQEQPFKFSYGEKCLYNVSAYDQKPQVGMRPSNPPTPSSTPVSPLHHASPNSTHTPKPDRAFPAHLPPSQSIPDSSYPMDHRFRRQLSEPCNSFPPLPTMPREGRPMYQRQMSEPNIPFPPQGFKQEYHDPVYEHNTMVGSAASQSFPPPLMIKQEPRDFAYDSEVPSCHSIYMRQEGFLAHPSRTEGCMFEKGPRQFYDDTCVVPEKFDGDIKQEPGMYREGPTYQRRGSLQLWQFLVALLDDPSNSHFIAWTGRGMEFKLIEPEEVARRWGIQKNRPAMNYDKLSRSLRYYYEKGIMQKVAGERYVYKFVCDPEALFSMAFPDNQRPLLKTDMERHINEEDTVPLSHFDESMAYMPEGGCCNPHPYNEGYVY
The target in the next test is T6, ERF (Homo sapiens, UniProt P50548 1-548).
T6 sequence: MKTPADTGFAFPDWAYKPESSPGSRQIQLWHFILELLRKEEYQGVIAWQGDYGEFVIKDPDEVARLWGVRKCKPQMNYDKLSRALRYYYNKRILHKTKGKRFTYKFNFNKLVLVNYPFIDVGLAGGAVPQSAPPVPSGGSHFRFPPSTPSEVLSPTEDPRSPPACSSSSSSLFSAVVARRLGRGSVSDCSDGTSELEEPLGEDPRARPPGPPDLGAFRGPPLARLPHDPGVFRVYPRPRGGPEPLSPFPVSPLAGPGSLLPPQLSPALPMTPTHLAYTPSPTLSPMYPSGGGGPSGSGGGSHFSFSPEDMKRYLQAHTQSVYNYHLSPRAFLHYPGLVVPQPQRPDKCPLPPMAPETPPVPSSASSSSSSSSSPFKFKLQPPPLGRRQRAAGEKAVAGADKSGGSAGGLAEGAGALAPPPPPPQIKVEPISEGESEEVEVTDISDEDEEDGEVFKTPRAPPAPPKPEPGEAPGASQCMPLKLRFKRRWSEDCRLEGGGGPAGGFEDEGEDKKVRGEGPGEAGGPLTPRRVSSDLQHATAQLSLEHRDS
Particulars: protein: recombinant; tags: N-terminal GST; dsDNA, one strand shown. The method, boiled down: as §1

Another test has as its target T7, ETV3L (Homo sapiens, UniProt Q6ZN32 1-361).
T7 sequence: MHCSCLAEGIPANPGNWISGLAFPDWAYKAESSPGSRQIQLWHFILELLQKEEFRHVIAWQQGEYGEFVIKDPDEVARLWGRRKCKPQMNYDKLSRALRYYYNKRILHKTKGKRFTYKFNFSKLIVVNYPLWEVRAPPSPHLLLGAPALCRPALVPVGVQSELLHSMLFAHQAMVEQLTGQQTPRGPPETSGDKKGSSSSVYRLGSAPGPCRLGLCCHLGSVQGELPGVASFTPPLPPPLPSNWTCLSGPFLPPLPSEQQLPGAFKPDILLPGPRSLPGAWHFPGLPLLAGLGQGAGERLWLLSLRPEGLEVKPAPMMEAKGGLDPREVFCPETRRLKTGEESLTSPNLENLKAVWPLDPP
Particulars: protein: recombinant; tags: N-terminal GST; dsDNA, one strand shown. Put shortly: as §1

For a further test, the target named is T8, ETS2 (Homo sapiens, UniProt P15036 1-469).
T8 sequence: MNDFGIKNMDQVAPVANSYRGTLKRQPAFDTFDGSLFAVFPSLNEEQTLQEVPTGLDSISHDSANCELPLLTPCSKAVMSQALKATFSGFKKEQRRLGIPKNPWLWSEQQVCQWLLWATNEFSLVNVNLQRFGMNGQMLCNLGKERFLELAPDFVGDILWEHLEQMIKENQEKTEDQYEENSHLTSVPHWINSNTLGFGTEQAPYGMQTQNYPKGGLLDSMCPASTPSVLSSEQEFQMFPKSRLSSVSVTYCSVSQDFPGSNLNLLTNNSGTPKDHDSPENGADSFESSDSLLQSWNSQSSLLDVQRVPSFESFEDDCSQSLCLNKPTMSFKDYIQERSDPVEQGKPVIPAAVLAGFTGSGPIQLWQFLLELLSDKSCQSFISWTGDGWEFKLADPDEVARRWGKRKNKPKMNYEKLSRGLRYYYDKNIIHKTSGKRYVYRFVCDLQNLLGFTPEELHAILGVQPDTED
Particulars: protein: recombinant; tags: N-terminal GST; dsDNA, one strand shown. The method, boiled down: as §1

The target of another test is T9, SPDEF (Homo sapiens, UniProt O95238 1-335).
T9 sequence: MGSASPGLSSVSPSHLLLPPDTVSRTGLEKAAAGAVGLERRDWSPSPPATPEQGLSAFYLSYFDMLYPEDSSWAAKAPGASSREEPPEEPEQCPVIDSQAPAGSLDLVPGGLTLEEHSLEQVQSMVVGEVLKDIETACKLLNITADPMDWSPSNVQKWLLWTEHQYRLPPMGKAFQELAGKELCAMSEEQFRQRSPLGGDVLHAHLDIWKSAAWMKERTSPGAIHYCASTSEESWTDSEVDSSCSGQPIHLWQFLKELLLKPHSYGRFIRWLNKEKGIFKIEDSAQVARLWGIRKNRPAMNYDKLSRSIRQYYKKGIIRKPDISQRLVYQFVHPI
Particulars: protein: recombinant; tags: N-terminal GST; dsDNA, one strand shown. Put shortly:
as §1

In a further test the target is T10, ETV7 (Homo sapiens, UniProt Q9Y603 1-341).
T10 sequence: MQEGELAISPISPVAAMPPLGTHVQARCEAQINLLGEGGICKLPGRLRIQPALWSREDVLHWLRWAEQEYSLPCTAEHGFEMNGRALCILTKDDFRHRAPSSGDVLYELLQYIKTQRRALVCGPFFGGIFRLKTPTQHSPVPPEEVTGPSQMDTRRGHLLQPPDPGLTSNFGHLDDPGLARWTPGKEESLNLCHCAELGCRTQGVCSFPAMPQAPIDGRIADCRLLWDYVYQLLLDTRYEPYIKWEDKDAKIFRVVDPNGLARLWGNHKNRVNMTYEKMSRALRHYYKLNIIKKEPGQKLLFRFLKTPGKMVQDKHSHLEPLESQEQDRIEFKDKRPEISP
Particulars: protein: recombinant; tags: N-terminal GST; dsDNA, one strand shown. The method, boiled down:
as §1

For the next test, the target named is T11, ELF5 (Homo sapiens, UniProt Q9UKW6-2 1-255).
T11 sequence: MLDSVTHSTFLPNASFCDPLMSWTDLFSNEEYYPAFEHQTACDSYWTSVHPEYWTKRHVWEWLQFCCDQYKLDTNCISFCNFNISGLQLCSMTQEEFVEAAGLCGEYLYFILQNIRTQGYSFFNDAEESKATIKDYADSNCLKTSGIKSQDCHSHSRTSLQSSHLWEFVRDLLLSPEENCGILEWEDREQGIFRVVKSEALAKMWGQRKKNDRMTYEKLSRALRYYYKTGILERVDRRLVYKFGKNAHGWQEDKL
The note with it: protein: recombinant; tags: N-terminal GST; dsDNA, one strand shown. The method, boiled down:
as §1

A further test has as its target T12, ETV3 (Homo sapiens, UniProt P41162-2 1-143).
T12 sequence: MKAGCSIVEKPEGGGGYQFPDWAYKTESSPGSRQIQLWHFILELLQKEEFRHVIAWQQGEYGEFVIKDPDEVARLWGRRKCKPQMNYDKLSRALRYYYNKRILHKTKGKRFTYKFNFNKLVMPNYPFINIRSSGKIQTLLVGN
Particulars: protein: recombinant; tags: N-terminal GST; dsDNA, one strand shown. The method, boiled down:
as §1

In another test the target is ETV6 (Homo sapiens, UniProt P41212 1-452). Particulars: protein: recombinant; tags: N-terminal GST; dsDNA, one strand shown. Put shortly: as §1
Sequence of ETV6 (P41212 whole entry): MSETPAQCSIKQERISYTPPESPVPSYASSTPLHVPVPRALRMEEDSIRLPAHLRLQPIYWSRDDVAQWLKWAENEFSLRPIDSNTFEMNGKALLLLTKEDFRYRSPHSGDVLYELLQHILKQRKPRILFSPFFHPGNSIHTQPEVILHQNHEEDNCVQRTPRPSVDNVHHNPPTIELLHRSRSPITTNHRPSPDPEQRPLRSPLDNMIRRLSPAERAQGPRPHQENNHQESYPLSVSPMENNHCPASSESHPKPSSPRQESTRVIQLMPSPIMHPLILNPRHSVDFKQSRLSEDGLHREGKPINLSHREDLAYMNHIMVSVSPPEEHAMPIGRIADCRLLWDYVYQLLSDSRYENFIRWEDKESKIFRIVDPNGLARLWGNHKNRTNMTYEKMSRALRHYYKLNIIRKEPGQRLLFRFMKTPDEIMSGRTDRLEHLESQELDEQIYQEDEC

Sequence of CRX (O43186 whole entry): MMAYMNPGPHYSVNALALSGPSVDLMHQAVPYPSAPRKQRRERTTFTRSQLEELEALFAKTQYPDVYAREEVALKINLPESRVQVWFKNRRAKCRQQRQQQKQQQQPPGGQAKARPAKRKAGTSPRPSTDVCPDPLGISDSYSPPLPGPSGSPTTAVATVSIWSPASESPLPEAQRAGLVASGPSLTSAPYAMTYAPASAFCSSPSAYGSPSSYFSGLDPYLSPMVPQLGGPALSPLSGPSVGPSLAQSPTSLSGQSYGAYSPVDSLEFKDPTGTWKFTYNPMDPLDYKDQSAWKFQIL
Sequence of ETV5 (P41161 whole entry): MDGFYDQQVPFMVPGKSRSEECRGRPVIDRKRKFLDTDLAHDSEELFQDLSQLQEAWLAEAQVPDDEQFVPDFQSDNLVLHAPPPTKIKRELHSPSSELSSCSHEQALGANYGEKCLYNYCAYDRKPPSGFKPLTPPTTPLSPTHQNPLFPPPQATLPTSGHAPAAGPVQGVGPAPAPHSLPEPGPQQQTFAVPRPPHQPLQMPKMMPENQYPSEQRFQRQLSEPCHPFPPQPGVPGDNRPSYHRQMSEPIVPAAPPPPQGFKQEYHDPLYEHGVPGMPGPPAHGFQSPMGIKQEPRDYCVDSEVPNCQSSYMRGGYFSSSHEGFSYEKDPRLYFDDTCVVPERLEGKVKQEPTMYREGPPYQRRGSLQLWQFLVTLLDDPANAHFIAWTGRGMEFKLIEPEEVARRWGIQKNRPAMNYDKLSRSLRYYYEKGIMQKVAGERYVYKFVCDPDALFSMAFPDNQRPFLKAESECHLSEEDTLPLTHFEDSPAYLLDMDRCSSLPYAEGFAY

On to CCCCAA, for which the binding signal was 1.16 fold enrichment (6-mer frequency, TF over GST control) with FEV; 1.12 fold enrichment (6-mer frequency, TF over GST control) with ETV5; 1.06 fold enrichment (6-mer frequency, TF over GST control) with HSF1; 1.06 fold enrichment (6-mer frequency, TF over GST control) in the test with SPIC; 1.21 fold enrichment (6-mer frequency, TF over GST control) with ELF4; 1.16 fold enrichment (6-mer frequency, TF over GST control) in the test with ELK4. The binding signal was 1.15 fold enrichment (6-mer frequency, TF over GST control) in the test with ETV2; 1.24 fold enrichment (6-mer frequency, TF over GST control) in the test with ELF3; 1.05 fold enrichment (6-mer frequency, TF over GST control) with CRX; 1.15 fold enrichment (6-mer frequency, TF over GST control) with ETV1; 1.06 fold enrichment (6-mer frequency, TF over GST control) in the test with ERF; 1.2 fold enrichment (6-mer frequency, TF over GST control) with ETV3L. The binding signal in the test with ETS2 is 1.13 fold enrichment (6-mer frequency, TF over GST control); with SPDEF, 1.11 fold enrichment (6-mer frequency, TF over GST control); with ETV7 it was 1.1 fold enrichment (6-mer frequency, TF over GST control); with ELF5 it was 1.12 fold enrichment (6-mer frequency, TF over GST control); in the test with ETV3, 1.15 fold enrichment (6-mer frequency, TF over GST control); with ETV6, 1.14 fold enrichment (6-mer frequency, TF over GST control).
